Assay results from PubChem BioAssay AID1906 (The Scripps Research Institute Molecular Screening Center, 2009).
Screen size: about 300,000 compounds; about 1,500 (0.5%) were called active. This is one part of a sample in which actives are shown more often than they occur. A number with no mark means an inactive call.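 The calls were made as follows: active = inhibition above the mean of all tested compounds plus 3 SD, set per screening campaign (cut at about 17% in these data); inactive = the rest.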

system: cathepsin L1 (Fasciola hepatica); experiment: CTSL1 protease inhibition, fluke enzyme – biochemical, QFRET, fluorogenic peptide substrate, counter-screen for PFM18AAP inhibitor project, primary screen (AID 1906);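 also: 0% = plate median of test compound wells and 100% = 1 µM Z-Phe-Ala-diazomethylketone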; conditions: recombinant F. hepatica cathepsin L1, Z-Leu-Arg-MCA fluorescence; at 5.96 µM; hits give high values

Row | Structure (SMILES) | inhibition
1 | CCn1ccnc1CN(C)Cc1nc(-c2ccc3c(c2)OCO3)no1 | -4.87%
2 | COc1cccc(NC(=O)CN(C)CC(=O)Nc2ccc3c(c2)CCC3)c1 | 0.04%
3 | CCOC(=O)Cc1ncccc1C(=O)Nc1ccc(OC(F)(F)F)cc1 | 2.95%
4 | COc1cccc(-c2cc3nc4c(c(N5CCC6(CC5)OCCO6)n3n2)CCCC4)c1 | 1.28%
5 | COC(=O)N(NC(=O)C(O)(C(C)C)C(C)C)c1ccccc1 | -0.72%
6 | CCOc1ccc(CN2CCN(Cc3ccc(C)o3)CC2CCO)cc1 (stereo unspecified) | -3.26%
7 | COc1ccc(N2CCN(C(C)=C3C(=O)c4ccccc4C3=O)CC2)cc1 | 0.37%
8 | Cc1sc(NC(=S)NC(=O)c2cccs2)nc1-c1ccc(CC(C)C)cc1 | -0.85%
9 | COC(=O)c1ccc(NC(=O)C23CC4CC(C2)CC(n2cnc(Cl)n2)(C4)C3)cc1 | 0.89%
10 | CCCCC(O)(CCCC)C(=O)NN(C(=O)CCl)c1ccccc1 | 18.1% (active)
11 | CCOC(=O)c1cc2cc3ccccc3cc2oc1=O | 0.07%
12 | CN(Cc1ccccc1)C(=O)CSc1nc2ccccc2[nH]1 | 2.91%
13 | CCN(CC(=O)Nc1ccc(NC(C)=O)cc1)C(=O)C1CC(=O)N(Cc2ccc(C)cc2)C1 (stereo unspecified) | 6.92%
14 | COC(=O)c1scc(S(=O)(=O)C(C)(C)C)c1-n1cccc1 | -3.59%
15 | O=C(NC(=S)NC1CCS(=O)(=O)C1)c1cccc([N+](=O)[O-])c1 (stereo unspecified) | -1.84%
16 | COc1ccccc1C(=O)NC(CCSC)C(=O)NNC(=O)c1ccccc1C (stereo unspecified) | 7.41%
17 | CNc1nc(SC)nc(N(C#N)CC(=O)OC)n1 | 42.3% (active)
18 | CC12CCC(=O)N1C(C(=O)Nc1ccc(F)c(F)c1F)CS2 (stereo unspecified) | 2.04%
19 | C/C(=N\NC(N)=S)c1cccnc1 | 35.1% (active)
20 | COc1cc(OC)nc(N/N=C(\c2ccccc2)c2ccncc2)n1 | 1.22%
21 | N#C/C(=C\c1ccccc1)c1n[nH]c(Cn2cncn2)n1 | 3.03%
22 | O=C(/C=C/c1ccc([N+](=O)[O-])o1)NNC(=O)c1ccc(F)cc1 | 17.7% (active)
23 | O=C(CSCc1cccs1)N1CCCC1 | -3.58%
24 | CN(C)C(CNC(=O)c1cccc(S(=O)(=O)Nc2ccc(Br)cc2)c1)c1ccco1 (stereo unspecified) | -0.56%
25 | CC(C)(O)C(=O)NN(C(=O)c1ccccc1)c1cccc(Br)c1 | -2.56%
26 | O=c1c2ccccc2cnn1Cc1n[nH]c(=S)n1-c1ccccc1F | -4.23%
